An excerpt weighted towards active compounds, which were near 7.3% of everything screened.
VACV mCherry inh: inhibitors of vaccinia virus infection (mCherry reporter signal) | Vaccinia virus mCherry reporter infection, fluorescence | Potency, µM (doses to about 36.5 µM), for inactives: at the top dose activity change, negative = inhibition, hits mostly inhibitors | actives 0.63% (n = 310,000) | AID 720579; calls by dose curve; tested in A549 cells; further: potency means the concentration at half of the fitted maximal effect; nearly all actives have a fitted effect of over 35% in size
HCV inhibitor: inhibitors of hepatitis C virus infection | Huh7.5.1 HCVcc-Cre infection, luciferase reporter, 44 h | Potency, µM (doses to about 41.8 µM), for inactives: at the highest dose activity change, negative = inhibition, actives largely listed as inhibitors | actives 3.4% (n = 340,000); active means well fitted inhibition curve with a large enough effect; inconclusive means small, poorly fitted or top-dose-only effect, or another doubt; inactive means no such curve, though single readings can be large or run the other way; further: potency means the concentration at half of the fitted maximal effect
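Seed cells (1,000/well) for 4 h; treat with compound and infect with HCVcc-Cre, moi about 0.5. Incubate 44 h, then detect luciferase activity.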
HCMV inh: blocks human cytomegalovirus replication | AID 1259415 | HFF cells, HCMV-luciferase reporter, 72 h; hits give low values | activity change, negative = inhibition, % at 57.5 µM | actives 4.5% (n = 410,000); in the data active means activity change below about -60%; inconclusive means no clear call, values can overlap the other calls; inactive means above about -39%
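Cell-based, HFFs, 1000 cells/well, 16 h 37C; cpds in DMSO + HCMV-luc, MOI 1 PFU/cell; 72 h 37C; OneGlo luminescence after 5 min RT; norm. to buffer vs Salinomycin 10uM.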
Vaccinia Venus: inhibitors of vaccinia virus (Venus reporter). Vaccinia virus Venus reporter expression, fluorescence. Potency, µM (highest dose often 36.5 µM), without a hit: top-dose activity change, negative = inhibition, usual class: inhibitors. actives 0.46% (n = 330,000). AID 720580; calls by dose curve; tested in A549 cells; further: potency means the concentration at half of the fitted maximal effect; nearly all actives have a fitted effect of over 30% in size
FMDV inh: blocks foot and mouth disease virus. FMDV antiviral cell-based qHTS. Potency, µM (doses to about 57.9 µM), for inactives: at the highest dose activity change, negative = inhibition, most hits filed as inhibitors. actives 1.2% (n = 410,000); calls by dose curve; tested in HEK293T cells; further: read-out not given here; potency means the concentration at half of the fitted maximal effect; nearly all actives have a fitted effect of over 45% in size
The depositor's hits bear a star; i = inactive; ? = inconclusive; · = not tested or not shown. On the % scale 0 is the no-effect control and ±100 the full control effect.

SMILES	VACV mCherry inh	HCV inhibitor	HCMV inh	Vaccinia Venus	FMDV inh
CC(=O)c1ccc(OCc2cc(C(=O)N3CCC(c4ccncc4)CC3)no2)cc1	·	?	-81*	·	?
CN(C)CCCN(C(=O)c1ccc2c(c1)CCCC2)c1nc2c(F)cccc2s1	-30%	7.9µM*	-35	-20%	-7%
COc1ccc([C@@H]2CC=C(C(=O)O)CN2S(=O)(=O)c2ccc(C)cc2)cc1OC	-3%	18%	-64*	-16%	-1%
O=C(CC(c1ccccc1)c1cc(Br)ccc1O)NCC1(c2ccccc2)CCCC1 (configuration not stated)	-20%	·	-105*	-23%	?
O=C(N/N=C/c1sc(N2CCOCC2)nc1-c1ccccc1)c1ccc(O)cc1	-8%	?	49	8%	-1%
Cc1[nH]c2ccccc2c1CCNC(=O)c1ccc2c(c1[N+](=O)[O-])C(=O)c1ccccc1C2=O	1%	?	-75*	127%	-18%
O=C1OCC(c2ccccc2)=C1c1ccccc1	-14%	1%	-28	-8%	-13%
Cc1cccc(OCCSc2nc3ccc(NC(=O)COc4ccccc4)cc3s2)c1	-26%	·	-18	-13%	0%
Cc1cc(NC(=O)C2CCCCC2)n(-c2nc3ccccc3[nH]2)n1	·	4.5µM*	38	?	-23%
Cc1nc2cncnc2n(C2CC2)c1=O	·	·	·	·	-14%
CCCCC(=O)NC(c1ccco1)c1cc(Cl)c2cccnc2c1O (configuration not stated)	13µM*	8.9µM*	-96*	?	-19%
CN(C)C1(CNC(=O)COc2ccc([N+](=O)[O-])cc2)CCCCC1	-1%	·	7	-7%	22%
Cc1ccc(NC(=O)CSc2nnc(-c3cc4occc4n3C)n2-c2ccccc2C)c(Cl)c1	-15%	·	-25	-15%	-3%
Cc1ccc(-n2nnnc2-c2cnc(N3CCCC3)nc2C(F)(F)F)cc1	?	11µM*	?	?	?
COC(=O)Cc1c(O)ccn(CCc2c[nH]c3ccccc23)c1=O	·	23%	?	·	-19%
COc1ccccc1CNC(=O)c1[nH]c(C)c(C(C)=O)c1C	·	-28%	34	·	2%
CCOC(=O)c1ccc(-c2ccc(/C=N/NC(=O)CN(c3ccccc3Br)S(C)(=O)=O)o2)cc1	i	11µM*	10	-7%	-28%
Cc1noc(Cn2c(=O)c3ccccc3n(CC(=O)Nc3cccc(Cl)c3C)c2=O)n1	-13%	·	-7	0%	0%
COc1ccc(-n2nc(C#N)c(Cl)cc2=O)cc1	11µM*	?	-101*	10µM*	22µM*
CCOC(=O)c1nnc(-c2ccccc2)nc1Sc1ccccc1Cl	·	?	112	-38%	25µM*
COc1ccc(C(=O)Nc2cccc([N+](=O)[O-])c2)cc1Br	-23%	?	46	?	-27%
O=C(OC1Cc2c(O)cc(O)cc2OC1c1cc(O)c(O)c(O)c1)c1cc(O)c(O)c(O)c1 (configuration not stated)	-14%	·	·	-1%	-1%
COc1ccccc1N(CC(=O)NCc1ccco1)S(C)(=O)=O	-1%	15%	1	5%	-8%
COc1ccc(-c2sc3cc4c(cc3c2C#CC2(O)CCCCC2)OCO4)cc1	?	1.6µM*	4	?	-17%
COc1ccc(N2C(=O)NC(=O)/C(=C\c3ccccc3[N+](=O)[O-])C2=O)cc1	-6%	25%	21	3%	-21%
SMILES	VACV mCherry inh	HCV inhibitor	HCMV inh	Vaccinia Venus	FMDV inh
CC1CCC(C(C)C)C(OC(=O)COC(=O)c2ccc(N)cc2)C1 (configuration not stated)	·	?	-5	·	?
Cc1ccc(S(=O)(=O)N2CCN(c3ncnc4c3cnn4-c3ccccc3)CC2)cc1	-14%	16%	-7	0%	-12%
O=C(c1ccc(NS(=O)(=O)c2cccs2)cc1)N1CCCCC1	-27%	2.8µM*	13	-22%	-3%
Cc1cccc(OCCC(=O)NNC(=O)c2ccoc2C)c1	·	19%	-1	·	-5%
O=C(NC(c1ccc(-c2ccccc2)cc1)c1cnccn1)C1CCN(Cc2cccs2)CC1 (configuration not stated)	i	·	5	-6%	-2%
CC1CCN(c2nc3c(c(=O)n(C)c(=O)n3C)n2Cc2ccccc2)CC1	20µM*	?	-31	-20%	·
CCn1c(CC2C(=O)N(C)c3ccccc32)nc2ccccc2c1=O (configuration not stated)	6%	·	-11	1%	-6%
CCCCCCCCN1C(=O)[C@H](CC(=O)N2CCCCC2)C[C@@]2(C(=O)OC)CC(C)(C)CC=C12	-20%	·	26	-14%	-14%
COc1ccc(-c2[nH]ncc2-c2ccc(Cl)cc2)c(O)c1	·	20%	-65*	?	?
O=C1Nc2ccccc2/C1=C/c1nc2ccccc2c(=O)n1-c1ccc(O)cc1	-29%	?	?	-26%	2%
CCc1nc(Nc2ccc3c(c2)OCO3)c2oc3ccccc3c2n1	?	?	-23	-26%	?
CCC(CO)Oc1cc(NCc2ccccc2Cl)c2ncn(C(C)C)c2c1 (configuration not stated)	-16%	2.2µM*	28	-25%	6%
Cc1nnc(N2CCC(C(=O)N3CCCCCC3)CC2)c2nn(-c3ccc(Cl)cc3)c(C)c12	·	8.9µM*	0	·	-14%
CCN(CC)S(=O)(=O)c1cccc(NC(=O)c2ccc(Br)cc2)c1	?	8.9µM*	?	-25%	25µM*
COc1ccccc1CNC(=O)COC(=O)/C=C/c1cccs1	i	4%	-26	-6%	8%
CCOc1cc(/C=C2/NC(=O)N(Cc3ccccc3F)C2=O)ccc1O	·	10µM*	-61*	-28%	-13%
CC(=O)CCC(C)=O	13µM*	18%	5	?	-25%
CCOC(=O)c1c(C=O)c(C)n(Cc2ccc(Cl)cc2)c1C	·	8.9µM*	-24	·	?
CCOCC(=O)NC1CCc2cc(OC)c(OC)c(OC)c2-c2ccc(SC)c(=O)cc21 (configuration not stated)	-23%	-22%	-66*	?	-2%
CN1C(=O)C2(c3ccccc31)N(C)CC(c1ccccc1)C21SC(=S)N(Cc2ccco2)C1=O (configuration not stated)	i	10µM*	-62*	-7%	-5%
OC(COC(c1ccc(F)cc1)c1ccc(F)cc1)CN1CCc2ccccc2C1 (configuration not stated)	?	?	-61*	?	-21%
Cc1occc1C(=O)N/N=C/c1ccc(Cl)c([N+](=O)[O-])c1	-20%	?	-63*	-25%	38%

Bioassay records from PubChem BioAssay.
